Tau fluor cs – counter-screen for tau fibril formation inhibitors. tau K18 P301L Alexa594 fluorescence, heparin fibrillization. Potency, µM (titrated, usually from 57.7 µM), for the others: at the highest dose activity change, negative = decrease. hit rate 0.93% among 280,000; note: potency is the fitted concentration of half-maximal effect; nearly all actives have a fitted effect of over 55% in size
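Human K18 P301L tau (15 uM unlabeled plus 0.24 uM Alexa 594-labeled, final) in 100 mM sodium acetate pH 7 was mixed with compound and 20 uM heparin and incubated 6 hr at 37 C.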
Coupling enz – counter-screen for Giardia aldolase inhibitors: coupling enzyme system; coupling enzyme system counterscreen, AmpLite Red fluorescence; activity change, negative = inhibition, % at 58.2 µM, hits read low; hit rate 0.67% among 290,000; in the data active = activity change below about -30%
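Coupling enzymes only (glyceraldehyde-3-phosphate) + compound, at 57.5 uM final, 10 min RT; add substrate/coupling/AmpLite Red mix, 20 min RT; fluorescence ex 525/em 598 nm. Actives flag coupling-system interference.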
Tau fibril FP – blocks human tau fibril formation measured by polarization; P10636; K18 P301L tau heparin fibrillization, Alexa594 FP, 6 h; Potency, µM (series often up to 57.7 µM), without a hit: at the highest dose activity, negative = inhibition, usual class: inhibitors; hit rate 0.39% among 280,000; AID 1468; note: potency is the fitted concentration of half-maximal effect; nearly all actives have a fitted effect of over 55% in size
Target sequence (P10636 561-689 P618L limits assumed): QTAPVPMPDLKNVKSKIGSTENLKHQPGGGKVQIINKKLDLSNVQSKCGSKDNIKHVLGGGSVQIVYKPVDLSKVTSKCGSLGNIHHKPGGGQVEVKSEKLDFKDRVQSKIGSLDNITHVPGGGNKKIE
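Recombinant K18 P301L […], labeled with Alexa 594 at 0.24 uM over 15 uM unlabeled; heparin inducer 20 uM final; 37 C, 6 hr; FP endpoint.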
Sfp inh – blocks B. subtilis Sfp PPTase activity. Q9F4F7. Biochemical Sfp PPTase activity, qHTS. Potency, µM, inactives show largest response in the series, negative = inhibition, usual class: inhibitors. hit rate 3.5% among 310,000. AID 1490;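 note: the enzyme is Sfp with the accession as filed and its product quenches rhodamine fluorescence; potency is the fitted concentration of half-maximal effect; 0% = enzyme reaction without inhibitor and -100% = no enzyme wells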
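With Hepes-Na pH 7.6 buffer containing 10 mM MgCl2, Sfp (15 nM) modified BHQ-2-YbbR (12.5 uM) using rhodamine-CoA (5 uM). Two reads 30 minutes apart at 525/598 nm yielded each well's rate.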
Tau ThT inhib – blocks human tau fibril formation measured by thioflavin T; recombinant tau K18 P301L (four-repeat tau fragment), heparin-induced fibrillization, ThT fluorescence; Potency, µM (top dose mostly 57.4 µM), for the others: top-dose activity, negative = inhibition, actives largely listed as inhibitors; hit rate 2.1% among 270,000; AID 1460; note: potency is the fitted concentration of half-maximal effect; nearly all actives have a fitted effect of over 55% in size
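Recombinant human tau K18 fragment […] carrying P301L, 15 uM unlabeled plus 0.24 uM Alexa 594-labeled, was fibrillized with 20 uM heparin in 100 mM sodium acetate pH 7 for 6 hr at 37 C; 30 uM ThT fluorescence read after 1 hr.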
The depositor's hits bear a star; ? = inconclusive; . = not tested or not shown; [ ] = remark or other dose. A selection: hits, their analogues and other compounds. The true share with any hit is near 5.2%. Unless noted, calls come from the whole dose curve; as a rule, active = well fitted curve in the direction sought with a large enough effect; inconclusive = small, poorly fitted or top-dose-only effect, or another doubt; inactive = no such curve, though single readings can be large; an effect the other way counts as inactive or inconclusive. Unless noted, % is set by controls: 0 for no effect and ±100 for the full control effect.

SMILES | Tau fluor cs | Coupling enz | Tau fibril FP | Sfp inh | Tau ThT inhib
O=C1CCCC(=O)C1CS(=O)(=O)c1ccccc1 | -29.5% | -3.5 | 28.2µM* | 20µM* | 17.8µM*
CCOc1ccc(S(=O)(=O)Nc2ccc3c(c2)OCO3)c2cccnc12 | -20.1% | -3.7 | -7.3% | 56.2µM* | -15.0%
COC(=O)Cn1ncn2c(cc3oc(C)cc32)c1=O | 3.0% | -1.7 | -6.6% | 56.2µM* | -2.7%
CCC(Cc1ccccc1)NC(=O)/C=C/c1ccco1 (centres undefined) | . | -1.4 | . | 56.2µM* | .
Cc1ccc2nc(/N=C(\N)NC(=O)NC3CCCCC3)nc(C)c2c1 | -13.7% | 0.2 | -2.5% | 44.7µM* | ?
CCOc1ccc(C2C3=C(CCCC3=O)Nc3ccc4ncccc4c32)cc1 (centres undefined) | ? | -2.4 | 12.5% | -7.1% | .
CC(=O)c1cc2c(cc1N/C(=N/S(=O)(=O)c1ccc(C)cc1)c1ccc(F)cc1)OCO2 | -12.3% | . | -12.8% | . | ?
COc1ccc(CNC(=O)C(=O)NCC(c2cccs2)S(=O)(=O)c2ccc(C)cc2)cc1 (centres undefined) | -7.4% | . | -9.3% | . | 0.4%
CCOC(=O)CCc1c(C)nc2cc(-c3cc(OC)cc(OC)c3)[nH]n2c1=O | -9.2% | . | 9.8% | . | 8.4%
O=C(COc1ccc(F)cc1)OCc1cc(=O)n2nc(C3CCCCC3)sc2n1 | -9.5% | . | -4.6% | . | -15.3%
O=C(CNc1ccc(Br)cc1)c1ccc(O)cc1 | ? | 7.6 | 6.7% | 39.8µM* | ?
O=C1CC(c2nc3ccccc3n2CCCCOc2ccccc2)CN1c1ccccc1Cl (centres undefined) | -17.5% | . | 7.9% | . | ?
O=[N+]([O-])c1ccc(-c2nc3ccc([N+](=O)[O-])cc3[nH]2)cc1 | ? | -15.9 | ? | 5.1% | 2.82µM*
CC(C)=CCC/C(C)=C/CO/N=C1/C[C@@H](O)[C@@H](O)[C@@H]2[C@@H]3C(=O)N(C4CCCCC4)C(=O)[C@H]3CC[C@@H]12 | -8.3%[11.6 µM] | -1.2 | -1.3%[11.6 µM] | 6.8% | -4.2%[11.5 µM]
Cc1ccc(OCC(=O)Nc2ccc3nc(SCCOc4ccccc4)sc3c2)cc1 | -22.3% | . | -12.9% | . | -16.6%
Cc1cc(NC(=O)C2CCN(S(=O)(=O)c3cccc4nsnc34)CC2)ccc1Br | -26.2% | . | ? | . | 4.9%
C[C@]12C[C@@](C)(C=C1/C=C/c1ccc(C(F)(F)F)cc1)C(=O)C[C@H]2c1ccc(C(F)(F)F)cc1 | -9.8% | -0.7 | -2.8% | 12.9% | -2.5%
COc1ccccc1NS(=O)(=O)c1cccc(-n2c(O)c(C=Nc3ccccc3C(=O)O)c3ccccc3c2=O)c1 | ? | 4.7 | -16.6% | -5.4% | 15.8µM*
CCCC(C)c1nnc(NC(=O)c2cc(C(=O)OC)cc([N+](=O)[O-])c2)s1 (centres undefined) | -19.0% | 5.0 | 4.6% | 14.1µM* | -11.9%
CC1(C)Cc2c(c(N3CCCC3)[nH]c(=S)c2C#N)CO1 | -4.2% | 4.5 | -1.7% | 39.8µM* | -2.4%
O=C(NCCNc1ccc([N+](=O)[O-])cc1)c1ccc(Cl)cc1 | -29.4% | -1.3 | -0.8% | -6.6% | 8.91µM*
COc1ccc(-c2oc(NC(=O)CCl)c(C#N)c2-c2ccc(OC)cc2)cc1 | 15.8µM*[quencher] | -5.2 | -15.1% | -1.7% | 25.1µM*
CCOC(=O)c1c(C)oc2c1c(C=NCc1ccccn1)c(O)c1ccccc12 | ? | -53.0* | -7.8% | 17.8µM* | 12.6µM*
COc1ccc(NC(=O)c2cnc[nH]2)cc1 | -9.5% | . | -0.2% | . | -8.5%
CCOc1ccc(CCNC(=O)/C=C/c2ccco2)cc1OCC | . | . | . | -28.6% | .
SMILES | Tau fluor cs | Coupling enz | Tau fibril FP | Sfp inh | Tau ThT inhib
COc1ccc(/C=N/Nc2ncnc(Cl)c2N)cc1OC | ? | -2.7 | ? | 31.6µM* | ?
CC(=O)[C@]1(O)Cc2c(O)c3c(c(O)c2[C@@H](O[C@H]2C[C@H](N)[C@H](O)[C@H](C)O2)C1)C(=O)c1ccccc1C3=O | ? | . | ? | -21.2% | 3.55µM*
COc1cccc(C(=O)CSc2nnnn2C)c1 | -12.9% | 2.9 | -14.4% | 50.1µM* | -16.3%
CCCC(=O)Nc1ccc(-c2nc3ncccc3o2)cc1C | 0.1% | . | -4.5% | . | -3.0%
CCCC(=O)OCCNc1cc(Sc2nccn2C)c2nonc2c1[N+](=O)[O-] | ? | -7.8 | ? | 35.5µM* | 7.08µM*
C=CCc1cc(OC)ccc1OCCN(C)Cc1ccccc1 | -6.1% | -0.1 | 5.4% | 50.1µM* | -1.2%
C[C@@H](CN(C)C)CN1c2ccccc2CCc2ccccc21 | . | -1.6 | . | 16.3% | .
O=C(Nc1cc(Cl)cc(Cl)c1)C(c1ccccc1)N1CCCCC1 (centres undefined) | -10.9% | 0.4 | -1.9% | 1.4% | -7.8%
CC(C)CC(=O)Nc1ccc2nc(SCC(=O)N3CCc4ccccc43)sc2c1 | -24.6% | . | ? | . | -7.8%
CCc1ccccc1N(C)C(=O)Cc1c(C(=O)O)c(C)cn1C | -3.4% | . | -6.3% | . | 1.5%
C(=N\N(Cc1ccccc1)c1ccccc1)/c1cccnc1 | -25.5% | 1.3 | 1.9% | -8.6% | ?
CCOC(=O)c1c(-c2ccc(F)cc2)csc1NC(=O)C1CC=CCC1C(=O)O (centres undefined) | -0.3% | 9.8 | 1.7% | 39.8µM* | -17.1%
O=C1N/C(=C/c2ccco2)C(=O)N1Cc1ccccc1F | -20.4% | 0.4 | -14.3% | 50.1µM* | ?
Cc1cc(/C=N/n2cnnc2)c(C)n1-c1ccc(Cl)cc1 | 2.1% | -0.7 | ? | -8.8% | -2.8%
Cc1ccc(C(NC(=O)C(C)C)c2cc([N+](=O)[O-])c3cccnc3c2O)cc1 (centres undefined) | -15.8% | -6.6 | 8.0% | -17.0% | ?
O=c1c(-c2cc(F)cc(F)c2)nc2cnc(N3CCNCC3)nc2n1Cc1cccs1 | . | 0.7 | . | 35.5µM* | .
CN1C(=O)/C(=C/c2coc3ccc(O)cc3c2=O)SC1=S | -18.3% | 3.2 | -2.0% | 3.0% | ?
CCC(=O)Nc1ccc(-c2csc(NNC(C)=O)n2)cc1 | -19.1% | 0.7 | ? | -17.7% | ?
Cc1cccc(-c2cc(=O)c3cc(Br)ccc3o2)c1 | -14.4% | 1.2 | 2.2% | 79.4µM* | ?
CC[C@H](C)/C=C(C)/C=C/C(=O)Cc1cc(O)c(C)c(O)c1C=O | ? | -7.1 | 2.7% | 89.1µM* | ?
CC1=CN2C(=N)/C(=C/c3ccc(C)o3)C(=O)N=C2S1 | -11.1% | 0.5 | 2.4% | -2.0% | ?
S=c1[nH]cc(-c2ccccc2)[nH]1 | 1.3% | 5.0 | 1.1% | -1.8% | -1.6%
COc1ccc(C2c3c(-c4ccccc4O)n[nH]c3C(=O)N2Cc2ccco2)cc1 (centres undefined) | ? | 0.7 | -4.3% | -29.4% | -0.3%
[O-]/C(=C(\C(=S)Nc1cccc2ccccc12)[n+]1ccccc1)c1ccc(Cl)s1 | 7.5% | -39.5* | 5.1% | -28.0% | 6.7%
O=C(NNc1nc(-c2ccccc2)cs1)c1ccco1 | ? | 2.5 | ? | -23.5% | 11.2µM*
